Measured values published in the supplement of paper PMC10849652.
About 7,900 targets were measured; listed, in parts, are those with a hit and a random draw of the rest. About 0.6% of all pairs of compound and target were hits.

What was measured:
Assay in all cases: log2 fold change, soluble protein after heating vs DMSO (PISA); higher = thermal stabilisation; K562 cells, 10 uM, 30 min; active = over 0.2 and 3.5 SD of the protein, either way, in both replicates (recomputed)
erlotinib = compound: C#Cc1cccc(Nc2ncnc3cc(OCCOC)c(OCCOC)cc23)c1 [erlotinib]
Procedure, shortened: (§1)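 Aliquots of K562 cells (2×10^6 cells/mL) treated with 10 μM compound for 30 min were heated for 3 min over 48°C-58°C. After pooling and extraction in PBS with 0.5% NP-40 at 4°C, soluble protein from a 21,000xg, 90 min spin was quantified by TMTpro 16plex LC-MS/MS with channel sums equalised. Thermal stability is expressed against control samples, from duplicates, as a log2 fold change.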

[1] = compound: C/C(=N\NC(=O)C1=CC(=CC=C1)S(=O)(=O)N2CCOCC2)/C3=C(C=CC(=C3)Cl)O
Procedure, shortened: as §1

[2] = compound: C1=CC(=C(C=C1Cl)C2=NC3=NC=CN=C3C(=N2)NC4=CC=NC=C4)F
Procedure, shortened: as §1

[3] = compound: C1=CC(=CC=C1C2=NC3=C(N2)C=C(C=C3)C(=O)N)OC4=CC=C(C=C4)Cl
Procedure, shortened: as §1

[4] = compound: C1=CC2=C(C=CC(=C2)/C=C\3/C(=O)NC(=NCC4=CC=CS4)S3)N=C1
Procedure, shortened: as §1

[5] = compound: C1=CC2=NC=CN=C2C=C1/C=C/3\C(=O)NC(=O)S3
Procedure, shortened: as §1

[6] = compound: C1=CC=C(C=C1)C2=NC(=C(N2)C3=CC=NC=C3)C4=CC(=C(C=C4)Cl)O
Procedure, shortened: as §1

[7] = compound: C1=CC=C2C(=C1)C3=NNC4=CC=CC(=C43)C2=O
Procedure, shortened: as §1

[8] = compound: C1CCN(C1)C(=O)NC2=CC=CC(=C2)NC3=NC=C(C(=N3)NCCC4=CN=CN4)Br
Procedure, shortened: as §1

[9] = compound: C1CN(CCC1(CC2=CC=C(C=C2)Cl)N)C3=NC=NC4=C3C=CN4
Procedure, shortened: as §1

IRAK-1-4 Inhibitor I = compound: C1COCCN1CCN2C3=CC=CC=C3N=C2NC(=O)C4=CC(=CC=C4)[N+](=O)[O-] [IRAK-1-4 Inhibitor I]
Procedure, shortened: as §1

ibrutinib = compound: C=CC(=O)N1CCC[C@@H](n2nc(-c3ccc(Oc4ccccc4)cc3)c3c(N)ncnc32)C1 [ibrutinib]
Procedure, shortened: as §1

[10] = compound: CC(=O)c1cnc2ccc(-c3cc(Cl)c(O)c(Cl)c3)nc2c1N[C@H]1CC[C@H](CN(C)C)CC1
Procedure, shortened: as §1

ralimetinib = compound: CC(C)(C)Cn1c(N)nc2ccc(-c3[nH]c(C(C)(C)C)nc3-c3ccc(F)cc3)nc21 [ralimetinib]
Procedure, shortened: as §1

[11] = compound: CC(C)(O)CC(=O)NCCn1ccc2ncnc(Nc3ccc(Oc4cccc(C(F)(F)F)c4)c(Cl)c3)c21
Procedure, shortened: as §1

[12] = compound: CC(C)C1=C2N=C(C=C(N2N=C1)NCC3=CC=CC=C3)NCCCCCCN
Procedure, shortened: as §1

[13] = compound: CC(C)C[C@@H](C=O)NC(=O)[C@H](CC(C)C)NC(=O)[C@H](CC(C)C)NC(=O)OCc1ccccc1
Procedure, shortened: as §1

pinometostat = compound: CC(C)N(C[C@H]1O[C@@H](n2cnc3c(N)ncnc32)[C@H](O)[C@@H]1O)[C@H]1C[C@@H](CCc2nc3cc(C(C)(C)C)ccc3[nH]2)C1 [pinometostat]
Procedure, shortened: as §1

[14] = compound: CC1=C(C(CC(=O)N1)C2=CC=C(C=C2)C(F)(F)F)C(=O)NC3=C(C=C4C(=C3)C=NN4)F
Procedure, shortened: as §1

[15] = compound: CC1=C(C2=C(C=C1)C(=O)C3=CC=CC=C3N2CCCN)C
Procedure, shortened: as §1

Measured: log2 fold change

CHMP4B (UniProt Q9H444)
Sequence of UniProt Q9H444 (Q9H444 whole entry, looked up): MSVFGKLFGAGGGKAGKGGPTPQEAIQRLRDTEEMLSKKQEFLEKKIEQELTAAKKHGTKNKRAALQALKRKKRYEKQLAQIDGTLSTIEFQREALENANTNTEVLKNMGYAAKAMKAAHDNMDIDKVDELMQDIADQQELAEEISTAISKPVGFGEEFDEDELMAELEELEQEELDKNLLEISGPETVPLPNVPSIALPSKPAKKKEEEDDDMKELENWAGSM
inactive: erlotinib 0.018 | [1] -0.006 | [2] 0.024 | [3] 0.013 | [4] -0.014 | [5] 0.057 | [6] 0.043 | [7] -0.001 | [8] 0.083 | [9] 0.035 | IRAK-1-4 Inhibitor I 0.068 | ibrutinib -0.024 | [10] 0.015 | ralimetinib 0.039 | [11] 0.015 | [12] 0.014 | [13] -0.003 | pinometostat -0.032 | [14] 0.046 | [15] -0.011

CCDC9 (UniProt Q9Y3X0)
Sequence of UniProt Q9Y3X0 (Q9Y3X0 whole entry, looked up): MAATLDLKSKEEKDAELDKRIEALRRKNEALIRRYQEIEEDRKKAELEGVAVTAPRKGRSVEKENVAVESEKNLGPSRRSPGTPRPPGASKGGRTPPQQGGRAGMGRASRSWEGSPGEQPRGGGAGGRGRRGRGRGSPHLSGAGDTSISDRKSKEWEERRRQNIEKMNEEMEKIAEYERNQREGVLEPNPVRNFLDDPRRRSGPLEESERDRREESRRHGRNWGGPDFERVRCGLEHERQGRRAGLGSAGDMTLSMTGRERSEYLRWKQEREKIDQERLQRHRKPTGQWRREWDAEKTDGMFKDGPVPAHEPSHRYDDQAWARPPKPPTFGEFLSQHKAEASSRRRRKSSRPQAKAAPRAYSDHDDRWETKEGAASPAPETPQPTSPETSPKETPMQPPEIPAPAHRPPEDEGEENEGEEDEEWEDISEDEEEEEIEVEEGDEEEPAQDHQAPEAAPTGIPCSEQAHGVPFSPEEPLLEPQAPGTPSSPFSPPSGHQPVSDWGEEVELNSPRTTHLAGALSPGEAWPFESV
active: [15] 0.296
inactive: erlotinib 0.017 | [1] -0.116 | [2] -0.036 | [3] 0.047 | [4] -0.045 | [5] 0.034 | [6] 0.027 | [7] -0.02 | [8] 0.062 | [9] 0.034 | IRAK-1-4 Inhibitor I -0.05 | ibrutinib 0.078 | [10] 0.173 | ralimetinib 0.031 | [11] 0.053 | [12] 0.105 | [13] 0.087 | pinometostat -0.024 | [14] 0.021

CAMSAP1 isoform 3 (UniProt Q5T5Y3)
inactive: erlotinib -0.084 | [1] 0.023 | [2] -0.014 | [3] -0.013 | [4] 0.058 | [5] 0.007 | [6] 0.035 | [7] -0.078 | [8] -0.016 | [9] 0.006 | IRAK-1-4 Inhibitor I -0.076 | ibrutinib -0.069 | [10] -0.29 | ralimetinib -0.031 | [11] -0.062 | [12] -0.078 | [13] 0.031 | pinometostat 0.121 | [14] -0.056 | [15] 0.108

CHST10 (UniProt O43529)
Sequence of UniProt O43529 (O43529 whole entry, looked up): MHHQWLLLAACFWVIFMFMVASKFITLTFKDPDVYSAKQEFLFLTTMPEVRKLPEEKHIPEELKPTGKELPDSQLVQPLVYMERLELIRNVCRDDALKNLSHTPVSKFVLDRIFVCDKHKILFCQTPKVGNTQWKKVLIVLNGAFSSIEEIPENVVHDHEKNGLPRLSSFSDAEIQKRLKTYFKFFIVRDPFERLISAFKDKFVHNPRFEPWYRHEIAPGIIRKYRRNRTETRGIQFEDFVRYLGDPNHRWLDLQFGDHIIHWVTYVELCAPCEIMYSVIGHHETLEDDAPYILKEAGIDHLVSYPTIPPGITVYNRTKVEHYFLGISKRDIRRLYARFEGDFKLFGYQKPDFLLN
active: [12] -0.435
inactive: erlotinib 0.013 | [1] -0.168 | [2] -0.144 | [3] -0.058 | [4] -0.111 | [5] 0.03 | [6] 0.067 | [7] 0.101 | [8] 0.008 | [9] 0.06 | IRAK-1-4 Inhibitor I 0.056 | ibrutinib -0.062 | [10] -0.135 | ralimetinib 0.059 | [11] 0.042 | [13] -0.003 | pinometostat 0.082 | [14] 0.025 | [15] 0.036

CSTF3 (UniProt Q12996)
Sequence of UniProt Q12996 (Q12996 whole entry, looked up): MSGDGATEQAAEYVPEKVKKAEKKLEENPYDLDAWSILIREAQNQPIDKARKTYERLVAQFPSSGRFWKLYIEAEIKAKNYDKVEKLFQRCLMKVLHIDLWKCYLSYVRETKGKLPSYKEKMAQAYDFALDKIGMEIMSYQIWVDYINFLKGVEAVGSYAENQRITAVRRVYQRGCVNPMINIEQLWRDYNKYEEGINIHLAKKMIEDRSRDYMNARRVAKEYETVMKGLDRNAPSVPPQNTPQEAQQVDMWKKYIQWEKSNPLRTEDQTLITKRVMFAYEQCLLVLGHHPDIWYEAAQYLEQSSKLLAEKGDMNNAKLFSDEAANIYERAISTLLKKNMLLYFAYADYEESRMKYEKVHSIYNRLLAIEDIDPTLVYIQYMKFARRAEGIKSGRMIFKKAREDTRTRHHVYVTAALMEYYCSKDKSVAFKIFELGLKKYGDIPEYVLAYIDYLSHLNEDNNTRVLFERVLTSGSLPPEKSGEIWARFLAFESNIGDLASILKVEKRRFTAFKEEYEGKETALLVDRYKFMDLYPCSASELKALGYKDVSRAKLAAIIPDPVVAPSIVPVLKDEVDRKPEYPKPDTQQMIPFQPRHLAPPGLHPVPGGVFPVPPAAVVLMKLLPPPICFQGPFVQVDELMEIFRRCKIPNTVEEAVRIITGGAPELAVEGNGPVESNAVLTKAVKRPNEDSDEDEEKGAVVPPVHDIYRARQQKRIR
inactive: erlotinib -0.038 | [1] 0.012 | [2] -0.003 | [3] 0.015 | [4] 0.014 | [5] 0.077 | [6] -0.032 | [7] 0.035 | [8] 0.027 | [9] -0.027 | IRAK-1-4 Inhibitor I 0.087 | ibrutinib 0 | [10] 0.019 | ralimetinib -0.052 | [11] -0.026 | [12] 0.132 | [13] -0.012 | pinometostat 0.021 | [14] -0.018
active: [15] 0.262

COX20 isoform 2 (UniProt Q5RI15)
Sequence of UniProt Q5RI15 (Q5RI15 whole entry, looked up): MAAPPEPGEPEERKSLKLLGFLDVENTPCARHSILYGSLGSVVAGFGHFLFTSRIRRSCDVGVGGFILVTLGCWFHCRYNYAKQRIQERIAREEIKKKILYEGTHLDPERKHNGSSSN
inactive: erlotinib 0.037 | [1] 0.013 | [2] 0.072 | [3] 0.008 | [4] 0.057 | [5] 0.016 | [6] -0.092 | [7] -0.061 | [8] 0 | [9] 0.03 | IRAK-1-4 Inhibitor I -0.019 | ibrutinib 0.043 | [10] -0.022 | ralimetinib -0.055 | [11] 0.016 | [12] 0.006 | [13] 0 | pinometostat -0.018 | [14] -0.018 | [15] 0.019

CEPT1 (UniProt Q9Y6K0)
Sequence of UniProt Q9Y6K0 (Q9Y6K0 whole entry, looked up): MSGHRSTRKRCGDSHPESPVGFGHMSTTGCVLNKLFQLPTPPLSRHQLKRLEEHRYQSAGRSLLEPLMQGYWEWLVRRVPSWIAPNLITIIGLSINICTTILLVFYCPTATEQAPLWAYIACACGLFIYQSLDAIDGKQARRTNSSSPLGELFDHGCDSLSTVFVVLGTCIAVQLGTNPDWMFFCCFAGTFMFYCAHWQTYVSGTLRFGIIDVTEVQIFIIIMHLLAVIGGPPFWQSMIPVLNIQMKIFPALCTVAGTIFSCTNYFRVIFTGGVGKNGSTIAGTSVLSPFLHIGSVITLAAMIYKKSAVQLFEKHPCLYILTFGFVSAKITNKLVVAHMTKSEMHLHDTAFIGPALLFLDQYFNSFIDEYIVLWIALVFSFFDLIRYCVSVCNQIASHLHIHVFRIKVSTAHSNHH
active: [12] -0.466
inactive: erlotinib 0.099 | [1] 0.034 | [2] 0.016 | [3] 0.107 | [4] 0.037 | [5] 0.047 | [6] 0.011 | [7] 0.071 | [8] 0.007 | [9] -0.074 | IRAK-1-4 Inhibitor I 0.035 | ibrutinib -0.014 | [10] 0.072 | ralimetinib -0.026 | [11] 0.073 | [13] -0.118 | pinometostat -0.016 | [14] 0.023 | [15] 0.118

CETN2 (UniProt P41208)
Sequence of UniProt P41208 (P41208 whole entry, looked up): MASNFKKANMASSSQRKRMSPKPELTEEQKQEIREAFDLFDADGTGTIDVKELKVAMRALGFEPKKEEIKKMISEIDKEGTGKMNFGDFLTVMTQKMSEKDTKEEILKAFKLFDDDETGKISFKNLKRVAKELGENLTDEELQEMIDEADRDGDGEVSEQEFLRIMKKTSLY
inactive: erlotinib 0.121 | [1] -0.015 | [2] -0.002 | [3] 0.017 | [4] -0.058 | [5] 0.03 | [6] -0.058 | [7] -0.113 | [8] 0.039 | [9] 0.049 | IRAK-1-4 Inhibitor I -0.067 | ibrutinib 0.006 | [10] -0.019 | ralimetinib -0.012 | [11] 0.074 | [12] 0.17 | [13] 0.043 | pinometostat 0.011 | [14] 0.075 | [15] -0.045

COASY isoform 2 (UniProt Q13057)
Sequence of UniProt Q13057 (Q13057 whole entry, looked up): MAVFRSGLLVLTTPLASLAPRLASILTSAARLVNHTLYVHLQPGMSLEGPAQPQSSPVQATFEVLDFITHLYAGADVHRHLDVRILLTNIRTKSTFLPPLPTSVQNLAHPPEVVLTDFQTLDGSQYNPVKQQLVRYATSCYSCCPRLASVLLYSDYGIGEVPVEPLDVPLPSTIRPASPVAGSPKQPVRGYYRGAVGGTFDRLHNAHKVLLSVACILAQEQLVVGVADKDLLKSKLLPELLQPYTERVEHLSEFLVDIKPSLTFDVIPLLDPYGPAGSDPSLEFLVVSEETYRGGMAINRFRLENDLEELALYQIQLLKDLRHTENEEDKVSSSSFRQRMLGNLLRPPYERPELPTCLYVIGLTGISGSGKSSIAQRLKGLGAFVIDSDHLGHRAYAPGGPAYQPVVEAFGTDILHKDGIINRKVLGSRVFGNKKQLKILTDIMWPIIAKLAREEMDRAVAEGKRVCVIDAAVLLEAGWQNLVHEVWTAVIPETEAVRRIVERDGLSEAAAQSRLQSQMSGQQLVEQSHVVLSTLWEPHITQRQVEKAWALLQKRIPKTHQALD
inactive: erlotinib -0.022 | [1] 0.1 | [2] 0.042 | [3] -0.067 | [4] 0.032 | [5] 0.01 | [6] 0.076 | [7] 0.043 | [8] -0.011 | [9] 0.092 | IRAK-1-4 Inhibitor I 0.039 | ibrutinib 0.004 | [10] -0.016 | ralimetinib -0.032 | [11] -0.063 | [12] 0.037 | [13] -0.02 | pinometostat 0.005 | [14] -0.018 | [15] 0.079

CNDP2 (UniProt Q96KP4)
Sequence of UniProt Q96KP4 (Q96KP4 whole entry, looked up): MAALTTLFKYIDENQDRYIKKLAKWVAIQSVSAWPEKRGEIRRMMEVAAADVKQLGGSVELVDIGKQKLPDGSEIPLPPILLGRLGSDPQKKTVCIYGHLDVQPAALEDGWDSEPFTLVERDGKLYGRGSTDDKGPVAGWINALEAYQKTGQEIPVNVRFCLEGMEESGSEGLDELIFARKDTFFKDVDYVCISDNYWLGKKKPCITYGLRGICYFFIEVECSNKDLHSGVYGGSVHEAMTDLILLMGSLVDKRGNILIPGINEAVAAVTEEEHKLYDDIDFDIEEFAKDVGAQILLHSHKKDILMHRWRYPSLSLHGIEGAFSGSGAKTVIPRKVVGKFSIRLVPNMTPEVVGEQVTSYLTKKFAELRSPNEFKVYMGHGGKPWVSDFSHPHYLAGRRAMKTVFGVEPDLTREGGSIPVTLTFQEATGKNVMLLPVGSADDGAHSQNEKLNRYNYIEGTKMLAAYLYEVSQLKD
inactive: erlotinib 0.035 | [1] -0.099 | [2] 0.058 | [3] 0.022 | [4] 0.091 | [5] -0.024 | [6] 0.064 | [7] 0.058 | [8] 0.023 | [9] 0.072 | IRAK-1-4 Inhibitor I 0.098 | ibrutinib 0.002 | [10] -0.01 | ralimetinib 0.07 | [11] -0.005 | [12] -0.011 | [13] -0.029 | pinometostat -0.035 | [14] -0.011 | [15] 0.042

CCZ1 (UniProt P86791)
Sequence of UniProt P86791 (P86791 whole entry, looked up): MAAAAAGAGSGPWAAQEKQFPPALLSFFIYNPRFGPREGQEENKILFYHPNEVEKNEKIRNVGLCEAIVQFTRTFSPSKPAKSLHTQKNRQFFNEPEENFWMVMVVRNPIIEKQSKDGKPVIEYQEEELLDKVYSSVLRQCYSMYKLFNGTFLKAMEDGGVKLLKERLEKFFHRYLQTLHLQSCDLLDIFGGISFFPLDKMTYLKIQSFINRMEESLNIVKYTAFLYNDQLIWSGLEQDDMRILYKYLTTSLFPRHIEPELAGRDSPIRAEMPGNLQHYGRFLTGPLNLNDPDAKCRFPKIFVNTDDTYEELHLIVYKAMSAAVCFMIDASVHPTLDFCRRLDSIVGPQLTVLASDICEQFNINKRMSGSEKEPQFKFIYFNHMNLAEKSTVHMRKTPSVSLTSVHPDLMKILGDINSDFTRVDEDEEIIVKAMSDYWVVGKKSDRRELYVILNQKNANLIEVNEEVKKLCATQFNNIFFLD
active: [12] -0.287
inactive: erlotinib 0.027 | [1] 0.046 | [2] -0.003 | [3] 0.064 | [4] 0.034 | [5] -0.017 | [6] 0.031 | [7] 0.011 | [8] 0.016 | [9] 0.011 | IRAK-1-4 Inhibitor I 0.063 | ibrutinib -0.001 | [10] -0.039 | ralimetinib -0.051 | [11] -0.05 | [13] 0.025 | pinometostat 0.012 | [14] -0.007 | [15] 0.006

CETN3 (UniProt O15182)
Sequence of UniProt O15182 (O15182 whole entry, looked up): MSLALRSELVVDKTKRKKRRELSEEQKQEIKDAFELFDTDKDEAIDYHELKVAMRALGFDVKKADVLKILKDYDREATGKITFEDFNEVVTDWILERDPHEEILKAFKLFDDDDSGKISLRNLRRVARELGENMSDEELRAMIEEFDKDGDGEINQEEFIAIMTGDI
inactive: erlotinib -0.098 | [1] 0.009 | [2] -0.065 | [3] -0.022 | [4] 0.027 | [5] 0.077 | [6] -0.12 | [7] -0.055 | [8] 0.041 | [9] -0.125 | IRAK-1-4 Inhibitor I 0.031 | ibrutinib -0.022 | [10] -0.006 | ralimetinib -0.075 | [11] 0.035 | [12] -0.038 | [13] 0.039 | pinometostat 0.016 | [14] -0.002 | [15] -0.18

CPSF7 isoform 3 (UniProt Q8N684)
Sequence of UniProt Q8N684 (Q8N684 whole entry, looked up): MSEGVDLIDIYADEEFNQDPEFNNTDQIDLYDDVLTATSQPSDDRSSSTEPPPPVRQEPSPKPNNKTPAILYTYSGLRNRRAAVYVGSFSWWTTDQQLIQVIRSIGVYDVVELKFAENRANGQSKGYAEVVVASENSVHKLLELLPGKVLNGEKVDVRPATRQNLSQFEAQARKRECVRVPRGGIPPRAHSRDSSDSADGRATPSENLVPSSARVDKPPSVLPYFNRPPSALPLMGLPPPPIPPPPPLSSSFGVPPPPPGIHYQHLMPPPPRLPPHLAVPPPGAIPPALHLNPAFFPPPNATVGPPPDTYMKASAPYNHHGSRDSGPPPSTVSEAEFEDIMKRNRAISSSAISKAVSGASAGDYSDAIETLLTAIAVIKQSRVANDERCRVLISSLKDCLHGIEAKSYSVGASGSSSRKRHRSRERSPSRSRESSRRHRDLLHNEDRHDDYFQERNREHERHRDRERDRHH
active: [10] -0.242 | [15] 0.236
inactive: erlotinib -0.035 | [1] 0.054 | [2] -0.015 | [3] 0.041 | [4] -0.001 | [5] 0.005 | [6] 0.01 | [7] -0.005 | [8] -0.035 | [9] -0.016 | IRAK-1-4 Inhibitor I -0.037 | ibrutinib 0 | ralimetinib 0.003 | [11] -0.002 | [12] 0.02 | [13] -0.045 | pinometostat -0.028 | [14] -0.016
